Laboratory results taken from the supplement of paper PMC9942566.
Structures can show the parent of a compound that is named as a salt. ± gives the standard deviation of the averaged measurements.

These compounds were tested on Serratia marcescens K904 PosmB-luxCDABE reporter (pMQ747) (assay: PosmB-lux reporter fold induction (RLU/OD600 relative to no-compound control), highest over Biolog concentrations; higher = stronger reporter activation). Details: Biolog plate: PM11; well positions: C1-4; ΔrcsB mutant CMS5177; 4 h.
Experimental: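 Serratia marcescens K904 (wild type) or its isogenic ΔrcsB mutant, carrying the Rcs-dependent PosmB-luxCDABE reporter plasmid pMQ747, was grown in LB at OD600 0.1 in Biolog Phenotype MicroArray plates PM11-20 for 4 h at 30-32°C. Each compound is present at 3-4 proprietary concentrations (not stated); per the Fig. S1 legend the value given is the highest fold over those wells. Three independent trials.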
In the case of `Cc1c(N)nc([C@H](CC(N)=O)NC[C@H](N)C(N)=O)nc1C(=O)N[C@H](C(=O)N[C@H](C)[C@@H](O)[C@H](C)C(=O)N[C@H](C(=O)NCCc1nc(-c2nc(C(=O)NCCC[S+](C)C)cs2)cs1)[C@@H](C)O)[C@@H](OC1OC(CO)C(O)C(O)C1OC1OC(CO)C(O)C(OC(N)=O)C1O)c1cnc[nH]1` (stereo not given in full) [Bleomycin], the “PosmB-lux reporter fold induction” value is reported as 0.988 ± 0.1.

Same assay, conditions: Biolog plate: PM11; well positions: G9-12; ΔrcsB mutant CMS5177; 4 h
For `O=[Te]([O-])[O-].[K+].[K+]` [Potassium tellurite], the “PosmB-lux reporter fold induction” value was 1.14 ± 0.19.

Same assay, conditions: Biolog plate: PM13; well positions: A9-12; ΔrcsB mutant CMS5177; 4 h
With `[Cl][Ni][Cl]` [Nickel chloride] the “PosmB-lux reporter fold induction” value was 1.06 ± 0.2.

Same assay, conditions: Biolog plate: PM13; well positions: B9-12; ΔrcsB mutant CMS5177; 4 h
`CCn1cc(C(=O)O)c(=O)c2cc3c(cc21)OCO3` [Oxolinic acid] was tested, and the “PosmB-lux reporter fold induction” value was 4.3 ± 0.48.

Same assay, conditions: Biolog plate: PM13; well positions: C9-12; ΔrcsB mutant CMS5177; 4 h
`[K+].[K+].[O]=[Cr](=[O])([O-])[O-]` [Potassium chromate] was tested, and the “PosmB-lux reporter fold induction” value was 1.87 ± 0.86.

Same assay, conditions: Biolog plate: PM13; well positions: E5-8; ΔrcsB mutant CMS5177; 4 h
With `CN[C@@H]1[C@@H](O)[C@@H](O[C@@H]2[C@@H](O)[C@H](O[C@H]3O[C@H]([C@@H](C)O)[C@@H](O)[C@H](O)[C@H]3N)[C@@H](N)C[C@H]2N)OC[C@]1(C)O` [Geneticin (G418)] the “PosmB-lux reporter fold induction” value was 1.34 ± 0.41.

Same assay, conditions: Biolog plate: PM14; well positions: B5-8; ΔrcsB mutant CMS5177; 4 h
`CCCCc1ccc(C(=O)O)nc1` [Fusaric acid] was tested, and the “PosmB-lux reporter fold induction” value was 1 ± 0.025.

Same assay, conditions: Biolog plate: PM14; well positions: B9-12; ΔrcsB mutant CMS5177; 4 h
In the case of `O=[As]([O-])([O-])[O-].[Na+].[Na+].[Na+]` [Sodium arsenate], the “PosmB-lux reporter fold induction” value is reported as 0.724 ± 0.054.

Same assay, conditions: Biolog plate: PM14; well positions: C9-12; ΔrcsB mutant CMS5177; 4 h
For `N#CO` [Sodium cyanate], the “PosmB-lux reporter fold induction” value was 1.38 ± 0.44.

Same assay, conditions: Biolog plate: PM14; well positions: D1-4; ΔrcsB mutant CMS5177; 4 h
`[Cl][Cd][Cl]` [Cadmium chloride] was tested, and the “PosmB-lux reporter fold induction” value was 0.871 ± 0.061.

Same assay, conditions: Biolog plate: PM14; well positions: D5-8; ΔrcsB mutant CMS5177; 4 h
For `O=C(O)CI` [Iodoacetate], the “PosmB-lux reporter fold induction” value was 0.974 ± 0.21.

Same assay, conditions: Biolog plate: PM14; well positions: D9-12; ΔrcsB mutant CMS5177; 4 h
`[Na+].[Na+].[O]=[Cr](=[O])([O-])[O][Cr](=[O])(=[O])[O-]` [Sodium dichromate] was tested, and the “PosmB-lux reporter fold induction” value was 1.03 ± 0.33.

Same assay, conditions: Biolog plate: PM14; well positions: G9-12; ΔrcsB mutant CMS5177; 4 h
For `O=[N+]([O-])[O-].[Na+]` [Sodium nitrate], the “PosmB-lux reporter fold induction” value was 2.32 ± 0.21.

Same assay, conditions: Biolog plate: PM15; well positions: E9-12; ΔrcsB mutant CMS5177; 4 h
With `C[n+]1ccc(-c2cc[n+](C)cc2)cc1` [Methyl viologen] the “PosmB-lux reporter fold induction” value was 1.89 ± 0.16.

Same assay, conditions: Biolog plate: PM15; well positions: G5-8; ΔrcsB mutant CMS5177; 4 h
`[N-]=[N+]=[N-]` [Sodium azide] was tested, and the “PosmB-lux reporter fold induction” value was 1.5 ± 0.15.

Same assay, conditions: Biolog plate: PM15; well positions: H1-4; ΔrcsB mutant CMS5177; 4 h
With `O=[N+]([O-])c1ncc[nH]1` [2-Nitroimidazole] the “PosmB-lux reporter fold induction” value was 1.51 ± 0.7.

Same assay, conditions: Biolog plate: PM16; well positions: C1-4; ΔrcsB mutant CMS5177; 4 h
`CN(C)S(=O)(=O)N(SC(F)(Cl)Cl)c1ccccc1` [dichlofluanid] was tested, and the “PosmB-lux reporter fold induction” value was 2.54 ± 1.7.

Same assay, conditions: Biolog plate: PM16; well positions: C9-12; ΔrcsB mutant CMS5177; 4 h
For `CCCCCCCCCCCCCCCC[n+]1ccccc1` [cetylpyridinium], the “PosmB-lux reporter fold induction” value was 1.77 ± 0.53.

Same assay, conditions: Biolog plate: PM16; well positions: D1-4; ΔrcsB mutant CMS5177; 4 h
With `O=[N+]([O-])c1ccc(Cl)c([N+](=O)[O-])c1` [1-chloro-2,4-dinitrobenzene] the “PosmB-lux reporter fold induction” value was 1.75 ± 0.99.

Same assay, conditions: Biolog plate: PM16; well positions: F1-4; ΔrcsB mutant CMS5177; 4 h
`O=[Te]([O-])[O-].[K+].[K+]` [potassium tellurite] was tested, and the “PosmB-lux reporter fold induction” value was 1.28 ± 0.43.

Same assay, conditions: Biolog plate: PM16; well positions: F5-8; ΔrcsB mutant CMS5177; 4 h
For `O=[Se]([O-])[O-].[Na+].[Na+]` [sodium selenite], the “PosmB-lux reporter fold induction” value was 1.25 ± 0.21.

Same assay, conditions: Biolog plate: PM17; well positions: A5-8; ΔrcsB mutant CMS5177; 4 h
`NC(CCl)C(=O)O` [b-chloro-L-alanine hydrochloride] was tested, and the “PosmB-lux reporter fold induction” value was 1.04 ± 0.15.

Same assay, conditions: Biolog plate: PM17; well positions: B5-8; ΔrcsB mutant CMS5177; 4 h
`CNC1CC(N)C(O)C(OC2OC(CO)C(O)C3OC4(OC(C(N)CO)C(O)C(O)C4O)OC23)C1O` (stereo not given) [hygromycin B] was tested, and the “PosmB-lux reporter fold induction” value was 1.37 ± 0.19.

Same assay, conditions: Biolog plate: PM17; well positions: D1-4; ΔrcsB mutant CMS5177; 4 h
With `CC1=C(C(=O)Nc2ccccc2)S(=O)(=O)CCO1` [oxycarboxin] the “PosmB-lux reporter fold induction” value was 1.01 ± 0.57.

Same assay, conditions: Biolog plate: PM17; well positions: G1-4; ΔrcsB mutant CMS5177; 4 h
`O=C(O)CCCc1ccc(N(CCCl)CCCl)cc1` [chlorambucil] was tested, and the “PosmB-lux reporter fold induction” value was 1.28 ± 0.21.

Same assay, conditions: Biolog plate: PM18; well positions: C9-12; ΔrcsB mutant CMS5177; 4 h
With `Oc1c(Cl)c(Cl)c(Cl)c(Cl)c1Cl` [pentachloro-phenol] the “PosmB-lux reporter fold induction” value was 0.784 ± 0.046.

Same assay, conditions: Biolog plate: PM18; well positions: E5-8; ΔrcsB mutant CMS5177; 4 h
For `[O-][I+3]([O-])([O-])O` [sodium m-periodate], the “PosmB-lux reporter fold induction” value was 1.04 ± 0.24.

Same assay, conditions: Biolog plate: PM18; well positions: E9-12; ΔrcsB mutant CMS5177; 4 h
`[Cl][Sb]([Cl])[Cl]` [antimony (III) chloride] was tested, and the “PosmB-lux reporter fold induction” value was 0.481 ± 0.06.

Same assay, conditions: Biolog plate: PM18; well positions: F1-4; ΔrcsB mutant CMS5177; 4 h
`NNC(N)=O` [semicarbazide] was tested, and the “PosmB-lux reporter fold induction” value was 3.86 ± 1.5.

Same assay, conditions: Biolog plate: PM18; well positions: G1-4; ΔrcsB mutant CMS5177; 4 h
For `Oc1cc(Cl)ccc1Oc1ccc(Cl)cc1Cl` [triclosan], the “PosmB-lux reporter fold induction” value was 1.05 ± 0.51.

Same assay, conditions: Biolog plate: PM18; well positions: G5-8; ΔrcsB mutant CMS5177; 4 h
For `Nc1n[nH]c(N)n1` [3,5-diamino-1,2,4-triazole (Guanazole)], the “PosmB-lux reporter fold induction” value was 12 ± 5.6.

Same assay, conditions: Biolog plate: PM18; well positions: H5-8; ΔrcsB mutant CMS5177; 4 h
In the case of `Oc1ccccc1-c1ccccc1` [2-phenylphenol], the “PosmB-lux reporter fold induction” value is reported as 1.22 ± 0.42.

Same assay, conditions: Biolog plate: PM18; well positions: H9-12; ΔrcsB mutant CMS5177; 4 h
For `CC1=CC(=O)c2c(O)cccc2C1=O` [plumbagin], the “PosmB-lux reporter fold induction” value was 1.11 ± 0.53.

Same assay, conditions: Biolog plate: PM20; well positions: C5-8; ΔrcsB mutant CMS5177; 4 h
With `CN1[C@@H]2CC[C@H]1C[C@@H](OC(=O)C(CO)c1ccccc1)C2` (stereo not given in full) [atropine] the “PosmB-lux reporter fold induction” value was 1.49 ± 0.44.

Same assay, conditions: Biolog plate: PM20; well positions: E5-8; ΔrcsB mutant CMS5177; 4 h
For `CCCCCCCCCCCCNC(=N)N` [dodine], the “PosmB-lux reporter fold induction” value was 1.31 ± 0.24.

Same assay, conditions: Biolog plate: PM20; well positions: F1-4; ΔrcsB mutant CMS5177; 4 h
For `O=c1cc(O)c2ccccc2o1` [4-hydroxyl-coumarin], the “PosmB-lux reporter fold induction” value was 1.62 ± 0.32.

Same assay, conditions: Biolog plate: PM20; well positions: G1-4; ΔrcsB mutant CMS5177; 4 h
`O=C1C2CC=CCC2C(=O)N1SC(Cl)(Cl)Cl` (stereo not given) [captan] was tested, and the “PosmB-lux reporter fold induction” value was 1.72 ± 0.34.

Same assay, conditions: Biolog plate: PM20; well positions: G9-12; ΔrcsB mutant CMS5177; 4 h
With `Oc1cccc2cccnc12` [8-hydroxy-quinoline] the “PosmB-lux reporter fold induction” value was 1.84 ± 0.48.

Same assay, conditions: Biolog plate: PM20; well positions: H1-4; ΔrcsB mutant CMS5177; 4 h
In the case of `O=C1C=C2C(=CCOC2O)O1` (stereo not given) [patulin], the “PosmB-lux reporter fold induction” value is reported as 2.24 ± 1.1.

Same assay, conditions: Biolog plate: PM20; well positions: H5-8; ΔrcsB mutant CMS5177; 4 h
`Cc1ccc(N(SC(F)(Cl)Cl)S(=O)(=O)N(C)C)cc1` [tolylfluanid] was tested, and the “PosmB-lux reporter fold induction” value was 1.7 ± 0.64.
